# Only some compounds are listed: those with a hit (about 0.29% of all), similar ones and a draw of the others.
# Yp Topo-I inh – Y. pestis Topo-I inhibition via cleavage products; Y. pestis Topo-I cleavage product accumulation, plate reader; activity, % at 10 µM; hit rate 0.064% among 360,000; AID 504884; in the data active = activity above about 50%, passing the limit was not always enough
# Vc quorum ag-1 – inducers of Vibrio cholerae quorum light production without autoinducers; V. cholerae BH1578 lux reporter, luminescence, 6 h; activation, % at 18.7 µM; hit rate 0.16% among 350,000; AID 588436; in the data active = activation mostly above about 9.7%, no sharp cut-off
# Mtb hypoxia rep – inhibitors of hypoxia-regulated fluorescent reporter in Mycobacterium tuberculosis; M. tuberculosis hypoxia-regulated fluorescent reporter, fluorescence; fluorescence inhibition, % (no concentration beside the values); hit rate 0.1% among 300,000; in the data active = fluorescence inhibition mostly above about 23%, no sharp cut-off; inactive = mostly below about 17%
# Vc quorum ag-2 – inducers of V. cholerae quorum light production without autoinducers; 620 tested, under 10 active; V. cholerae BH1578 lux reporter, luminescence, 6 h; AID 602243; shares compounds with Vc quorum ag-1; activation, % at 50 µM; call rule not given here
# * hit, by the source's call; i = inactive; / = no result shown; + = active, no number.
SMILES,Yp Topo-I inh,Vc quorum ag-1,Mtb hypoxia rep,Vc quorum ag-2
CCOc1cccc(C=NNS(=O)(=O)c2ccc(C)c([N+](=O)[O-])c2)c1O,/,/,15.2,/
Nc1cc(N)nc(SCC(=O)NCc2ccc3c(c2)OCO3)n1,7.5,-1.2,-3.1,/
C#Cc1ccc(C2C=C(C(=O)OCC=C)OC(OCc3ccc(CO)cc3)C2)cc1 (configuration not stated),/,/,6.1,/
CC(C)Cc1ccc(C(C)CC2=CCC(CN(C)C)C2=O)cc1 (configuration not stated),10.1,/,/,/
CCCc1c(C(=O)NN=C(C)c2ccncc2)nnn1-c1nonc1N,/,/,15.0,/
COc1ccc(S(=O)(=O)N=C2C=CC(=O)C(C)=C2C)cc1,/,/,-5.2,/
Cc1cc(C)n2nc(NCc3cccc(Br)c3)nc2n1,-7.4,i,-13.9,/
CN(C)Cc1c(C(=O)NN=Cc2ccc(-c3ccccc3)cc2)nnn1-c1nonc1N,/,/,6.8,/
CC(OC(=O)c1ccc(-n2cnnn2)cc1)C(=O)N(C)c1ccccc1 (configuration not stated),5.7,14.3,2.8,1.2
COc1ccc(OCc2nnc(SCC(=O)Nc3ccc(C)cc3)o2)cc1,13.2,-0.3,9.0,/
CCN(CC)CCn1c(N=Cc2ccc(OC)c(OC)c2)nc2ccccc21,/,/,5.9,/
c1ccc(-c2sc3ccccc3c2-c2ccc(OCCN3CCCCC3)cc2)cc1,4.4,-0.4,11.4,/
O=C1CS/C(=N/N=Cc2ccn[nH]2)N1,/,/,-8.6,/
COc1ccc(NC(=O)CN(C)C(=O)c2cccc(S(=O)(=O)N3CCN(Cc4ccccc4)CC3)c2)cc1,14.7,i,5.7,/
O=C(/C=C/c1ccc2c(c1)OCO2)N1CCOCC1,3.0,i,/,/
COc1ccc(-n2c(COc3ccccc3)nnc2SCc2ccc(C#N)cc2)cc1,6.2,12.5,0.1,0.0
CS(=O)(=O)NNC(=O)c1sccc1OCc1ncc(C(F)(F)F)cc1Cl,0.9,14.3,10.4,7.0
CCCNC(=O)C1(C)CCCN(C(=O)c2ccccc2OC(F)(F)F)C1 (configuration not stated),-2.0,0.3,/,/
COc1ccc(C(=O)NC2CCSC2=O)cc1 (configuration not stated),-4.5,14.3,6.2,-0.1
CC(=O)Nc1ccc(C=NNc2nncc3ccccc23)cc1,/,/,9.5,/
C#CCOCCOCCOCCNc1nc(N2CCN(C(=O)CCCCCCCCCCNC(=O)[C@H]([C@@H](C)CC)n3cc(CCCCN=C(N)N)nn3)CC2)nc(N2CCN(C(=O)CCCCCCCCCCNC(=O)[C@H](CO)n3cc(CCCCCN)nn3)CC2)n1,-22.3,1.7,/,/
CCOC(=O)CNc1c(-c2ccc(Cl)cc2)nc2cnccn12,-11.6,25.0*,/,-0.1
COc1cc(C(=O)OCc2csc(CC(=O)Nc3ccccc3C)n2)ccc1OCC(C)C,24.7,-2.5,6.9,/
CC1CCC2(CC1)NC(=O)N(CC(=O)Nc1ccc(F)cc1)C2=O (configuration not stated),3.8,-2.7,-3.5,/
CCn1cc(C(=O)NC2CCCCC2C)c(=O)c2ccc(C)nc21 (configuration not stated),-5.5,30.0*,/,0.0
SMILES,Yp Topo-I inh,Vc quorum ag-1,Mtb hypoxia rep,Vc quorum ag-2
CCC(=NN=C(CC)c1ccccc1N)c1ccccc1N,/,/,13.6,/
CCC(=NNC(=O)c1ccc2c(c1)OCO2)c1ccccc1O,/,/,1.4,/
Cc1csc(NC(=O)Cc2nn(C)c(=O)c3ccccc23)n1,-0.2,25.0*,/,0.0
O=C(OCC(=O)N1CCCCCC1)c1ccc[nH]c1=O,-2.1,i,-8.1,/
O=C(CSc1nnc(-c2ccccc2)o1)N1CCCCC1,-0.7,-0.3,/,/
COc1ccc(C(=O)CNc2ccccc2Br)cc1,1.3,i,-8.1,/
CCC(=O)N(CC)c1nc(-c2cc(OC)ccc2OC)cs1,-1.7,15.4*,11.8,1.5
COc1ccc(NC(=O)CN(C)C(=O)c2cccc(S(=O)(=O)N3CCN(C)CC3)c2)cc1,-13.0,9.3,8.2,0.1
Cc1cc(C)c(S(=O)(=O)NC2CC3CCC2C3)c(C)c1 (configuration not stated),11.0,-0.6,-5.2,/
O=C(COC(=O)c1ccc(Cl)nc1)Nc1ccc2ccccc2c1,-0.4,14.3,3.7,0.2
O=C(Nc1ccc(S(=O)(=O)Nc2ncccn2)cc1)C1CC(=O)N(c2ccccc2)C1 (configuration not stated),-9.5,14.3,11.7,2.6
Cc1cnc(NC(=O)C(C)N2CCN(C)CC2)s1 (configuration not stated),-0.8,-0.2,6.5,/
CCOc1ccc2cc(C#N)c(SCC(=O)N3CCC(C)CC3)nc2c1,4.6,14.3,2.4,4.5
CC(=O)CC1c2cc(C(F)(F)F)ccc2S(=O)(=O)N1c1ccccc1 (configuration not stated),/,/,-2.1,/
Cc1c([N+](=O)[O-])c(CC=NO)nn1C,/,/,-7.3,/
COC(=O)c1ccc(C2C(C(C)=O)=C(O)C(=O)N2CCO)cc1 (configuration not stated),-7.6,16.7*,-5.2,0.1
COc1ccc2[nH]c3c(C)c4ccncc4c(C)c3c2c1,-55.7,-0.4,/,/
CC(C)(C)/C(O)=C/c1nc2ccccc2oc1=O,5.4,-0.2,/,/
CCc1cc(C(=O)c2ccccc2OC)c(N)s1,-6.2,12.5,3.6,15.4
O=C(O)CN1CCN(Cc2ccc(F)cc2Cl)C1=O,12.1,12.5,6.6,-0.1
Cc1c(C=NNC(=O)c2ccc(Br)o2)cnn1C,/,/,3.8,/
COc1ccc(S(=O)(=O)N(C)C[C@H]2Oc3ccc(NC(=O)Nc4ccc5c(c4)OCO5)cc3C(=O)N([C@H](C)CO)C[C@@H]2C)cc1,1.2,-0.4,/,/
CCC(C)Cn1c(S(=O)(=O)O)nc2ccccc21 (configuration not stated),0.8,24.3,-1.0,-0.1
COc1cccc(CNC(=O)COC(=O)CN(C)S(=O)(=O)c2ccc(NC(C)=O)cc2)c1,11.1,12.5,4.4,0.0
CCOC(=O)/C(=N\Nc1ncnc2ccccc12)c1ccc(C)cc1,4.5,-0.6,/,/
SMILES,Yp Topo-I inh,Vc quorum ag-1,Mtb hypoxia rep,Vc quorum ag-2
CCCCCCCC=NNc1nnc(Cc2ccccc2)c(=O)[nH]1,/,/,6.2,/
COc1ccc(S(=O)(=O)N(C)C[C@H]2Oc3ccc(NC(=O)c4ccncc4)cc3C(=O)N([C@H](C)CO)C[C@@H]2C)cc1,15.0,1.1,-7.8,/
CC1=C(C(=O)Nc2ccc(Cl)cc2)C2(CCCCC2)C(C(N)=O)C(=S)N1 (configuration not stated),/,/,-5.5,/
COc1c(F)c(F)cc2c(=O)c(C(=O)O)cn(C3CC3)c12,2.1,-0.6,10.9,/
O=C(NN=Cc1ccccc1)c1ccc(OCc2ccccc2)cc1,/,/,8.7,/
COc1ccc(CNC(=O)CN(C)S(=O)(=O)c2ccc(Cl)cc2)cc1,6.3,i,7.2,/
CC(C)n1nnnc1SCC(=O)c1ccc2c(c1)OCCO2,3.3,+,4.8,i
O=C(NN=Cc1cccs1)c1cccc2cc[nH]c12,/,/,2.4,/
O=C(CSc1nnc2ccccn12)c1ccc2c(c1)OCCO2,-7.9,+,/,i
CCOC(=O)CSc1nc(N)c(C#N)c(-c2cccs2)c1C#N,-3.3,43.9*,/,0.1
CCCc1c(C(=O)NN=C(C)CCc2ccccc2)nnn1-c1nonc1N,/,/,-8.3,/
Cc1coc2c(C)c3oc(=O)cc(-c4ccccc4)c3cc12,-5.0,i,/,/
CCn1nnnc1SCC(=O)c1ccc2c(c1)OCCO2,-1.9,+,3.4,i
C=CCON=C(CCC)C1=C(N)CC(C)(C)CC1=O,/,/,-1.4,/

# Compound activity (PubChem BioAssay)
